# FBW7 act: human FBW7 E3 ligase activation, primary screen; Q969H0; AlphaScreen FBW7–phospho-cyclin E peptide binding, activator screen; normalized activity (activation), % at 26.1 µM; hit rate 0.13% among 650,000; AID 1259310; in the data active means normalized activity above about 1.9%;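 further: purified mutant Fbw7 with reduced substrate affinity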
# Target sequence (Q969H0 whole entry, looked up): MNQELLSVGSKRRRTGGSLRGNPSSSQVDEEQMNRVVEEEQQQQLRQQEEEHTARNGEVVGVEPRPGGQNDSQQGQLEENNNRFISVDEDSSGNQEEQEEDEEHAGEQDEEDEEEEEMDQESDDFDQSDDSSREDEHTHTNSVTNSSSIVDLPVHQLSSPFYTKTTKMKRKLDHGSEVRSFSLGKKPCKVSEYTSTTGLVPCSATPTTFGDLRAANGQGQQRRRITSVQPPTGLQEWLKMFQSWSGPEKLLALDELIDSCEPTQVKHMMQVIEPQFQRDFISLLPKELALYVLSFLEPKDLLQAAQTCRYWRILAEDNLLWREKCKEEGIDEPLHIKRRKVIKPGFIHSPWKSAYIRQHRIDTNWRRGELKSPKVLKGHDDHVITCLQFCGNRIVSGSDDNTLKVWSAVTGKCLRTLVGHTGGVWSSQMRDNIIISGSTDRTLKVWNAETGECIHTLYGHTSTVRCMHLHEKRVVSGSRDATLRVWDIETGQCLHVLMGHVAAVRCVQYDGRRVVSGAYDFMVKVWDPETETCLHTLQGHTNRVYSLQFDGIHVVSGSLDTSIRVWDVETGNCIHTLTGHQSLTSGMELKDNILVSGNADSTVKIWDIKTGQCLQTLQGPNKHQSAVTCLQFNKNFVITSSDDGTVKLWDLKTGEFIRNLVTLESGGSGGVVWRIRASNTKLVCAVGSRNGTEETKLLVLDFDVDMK
# TEAD-YAP inh: TEAD-YAP interaction inhibition. HEK-TIYL cells, TEAD-Gal4/YAP UAS-luciferase luminescence. inhibition, % at 9.12 µM. hit rate 1.4% among 640,000; in the data active means inhibition above about 32%;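 further: 0% = median of test compound wells and 100% = reference inhibitor wells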
# MITF inh: human MITF inhibition, primary screen; O75030; AlphaScreen MITF homodimerization, bead proximity signal; inhibition, % at 2.6 µM; hit rate 0.91% among 650,000; in the data active means inhibition above about 50%;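 further: 0% = vehicle wells with protein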
# GPR151 ag: human GPR151 activation | Q8TDV0 | PathHunter beta-arrestin GPR151 cells, luminescence | activation, % at 11.2 µM | hit rate 1% among 650,000 | AID 1508602; in the data active means activation above about 4.9%;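 further: 0% = median of compound wells and 100% = cells with positive control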
# Starred values were filed as active, the others as inactive; x = no result shown; ! = not active in a repeat. In the library only some 3.5% were active in any assay of this set; here they are far more common.
SMILES,FBW7 act,TEAD-YAP inh,MITF inh,GPR151 ag
N#C/C(=C/c1cccc([N+](=O)[O-])c1)C(=O)Nc1ccc(O)cc1,1,-8,1,-1
O=C(CSCC(=O)Nc1ccc2nc(SCC(=O)Nc3ccccc3)sc2c1)Nc1ccc2ccccc2c1,0,0,11,-1
COCCOC(=O)C1=C(C)NC2=C(C(=O)CC(c3cccs3)C2)C1c1ccc(F)cc1 (configuration not stated),0,36*!,1,0
Cn1c(Nc2nc(NCc3nc4ccccc4[nH]3)c3ncn(Cc4ccc(C(F)(F)F)cc4)c3n2)nc2ccccc21,0,18,-5,0
COc1ccc(CCNc2nc(-c3cccc(N)c3)ncc2C)cc1,0,44*,1,0
COc1ccc(-c2cnc3ccccc3n2)cc1[N+](=O)[O-],0,-52,7,2
c1ccc2[nH]c(CNc3nc(N4CCN(Cc5ccc6c(c5)OCO6)CC4)nc4c3ncn4C3CCCCC3)nc2c1,0,41*,-1,3
CN(C)Cc1ccc2c(sc3nc4n(c(=O)c32)CCCCC4)c1O,0,53*,8,-1
Cc1ncc(CO)c(/C=N/NC(=O)c2ccc(C(C)(C)C)cc2)c1O,0,83*,15,0
Cc1cccc(Oc2cc(NC(=O)c3cc4nc(-c5ccccc5)cc(C)n4n3)cc([N+](=O)[O-])c2)c1,0,-4,2,-1
Cc1ccc(O)c(NC(=O)c2cc(-c3ccccc3F)no2)c1,0,-30,-6,-3
O=P1(Nc2ccccc2Cl)C=C(c2ccccc2)OC(c2ccccc2)=C1,0,-2,21,-1
CCCOC(=O)c1cccc(NC(=O)COc2ccc(C)cc2Br)c1,1,92*,-5,-1
C/C(=N/NC(=O)c1cccc([N+](=O)[O-])c1)c1cccc(NC(=O)C2CCCCC2)c1,0,-10,-3,2
CC1CCCCN1c1ncnc2c(-c3ccc([N+](=O)[O-])cc3)nsc12 (configuration not stated),0,-10,-1,1
COc1ccc(CC(=O)Nc2cc3cc(-c4cn[nH]c4)ccc3cn2)cc1,0,96*,-5,-2
CCOC(=O)C1=C(C)NC2=C(C(=O)CC(c3cccs3)C2)C1c1ccc(F)cc1 (configuration not stated),0,70*,-3,2
c1ccc(C(CCn2ccnc2)Nc2nncc(-c3ccc4c(c3)OCO4)n2)cc1 (configuration not stated),0,45*,6,-1
CCN(CC)c1cc(-c2ccccc2)nc(-c2ccccn2)n1,0,47*,-8,3
O=C(Nc1nnc(C23CC4CC(CC(C4)C2)C3)s1)c1cccs1,0,33*,6,0
CCCS(=O)(=O)N1CCN=C1SCc1ccccc1,0,-4,0,1
CN(C)c1ccc(/C=C/C(=O)/C=C/c2ccco2)cc1,1,-4,63*,-1
CCCCCC(=O)N1c2ccccc2NC2=C(C(=O)CC(c3ccc(N(CC)CC)cc3)C2)C1c1ccco1 (configuration not stated),0,47*,22,0
COc1ccc(CNc2ccc3c(c2)OCO3)cc1Br,0,-10,10,3
CCOCC(=O)Nc1cc([N+](=O)[O-])ccc1OC,0,4,8,1
SMILES,FBW7 act,TEAD-YAP inh,MITF inh,GPR151 ag
Cc1nccn1-c1cc(NCCNC(=O)Nc2ccc(F)c(Cl)c2)ncn1,0,78*,3,0
COc1ccc(C(Nc2cc(C)ccn2)c2ccc3ccc(C)nc3c2O)cc1OC (configuration not stated),0,28,20,0
COc1ccc(-c2nc3ncnc(NCCOc4ccccc4)c3[nH]2)cn1,0,36*,3,0
CC(C)N(CCNC(=O)c1ccc2nc(Nc3ncccn3)sc2c1)C(C)C,0,-18,-4,2
COC(=O)C1=CN(CCc2ccccc2)C=C(C(=O)OC)C1c1cc(OC)c(OC)c(OC)c1,2.6*,2,11,-1
Cc1ccc(/C=C/C(=O)Nc2nccs2)cc1,0,69*,18,-7
COc1cc(/C=C2/N=C(c3ccc(-c4ccccc4)cc3)OC2=O)cc(OC)c1OC,0,-2,-4,0
Cc1csc(=Nc2ccccc2F)n1/N=C/c1ccsc1,0,-12,10,-2
COc1cccc(/C=N/NC(=O)c2ccc(N(C)S(=O)(=O)c3ccccc3)cc2)c1O,0,80*,13,1
CC(C)COC(=O)c1ccc(NC(=O)c2ccncc2)cc1,0,33*,8,1
Nc1nccc(-c2ccc3nc(C4COc5ccc(C(=O)NC6CCCC6)cc5C4)[nH]c3c2)n1 (configuration not stated),2.4*,-2,14,2
COc1ccc(CC(=O)Nc2cc3cc(-c4cnn(C)c4)ccc3cn2)cc1,0,72*,6,-1
Cn1c(-c2ccccc2)cn2cc(-c3cccc([N+](=O)[O-])c3)nc12,0,99*,3,-8
CC(C)CCOC(=O)c1ccc(NC(=O)c2ccncc2)cc1,0,27,-3,0
CC(C)(C)c1ccc(-c2nc3cc(NC(=S)NC(=O)c4ccco4)ccc3o2)cc1,1,43*,13,5
Cc1ccc(Cn2ncc3c(NCCCN4CCOCC4)ncnc32)cc1,0,-1,-11,0
COc1ccccc1C(=O)Nc1nc2ccc(NC(C)=O)cc2s1,0,12,-26,0
O=c1oc2ccccc2cc1-c1cn(-c2ccccc2F)c(=S)[nH]1,0,68*,-4,-1
C(=C\c1ccc2ccccc2n1)/c1cccnc1,-1,77*,-30,-8
CCCNC(=O)CCC(=O)n1ncc2cc(C)ccc21,1,4,2,0
O=c1c(NCc2ccccc2Cl)c(-c2ccc(Cl)cc2)c1=O,0,4,-6,2
Cc1ccc(C(=O)Nc2cc(C)c(O)cc2C)cc1,0,65*,4,-1
O=C(O)CCNc1cc(N2CCC3(CC2)OCCO3)c2noc3c2c1C(=O)c1ccccc1-3,-1,26,63*,-2
COc1ccc(S(=O)(=O)Nc2cc(S(N)(=O)=O)ccc2C)cc1,0,3,-2,2
COc1ccc(NC(=O)c2c(NC(=O)c3cccs3)sc3c2CCC(C)C3)cc1 (configuration not stated),0,-3,-13,0
SMILES,FBW7 act,TEAD-YAP inh,MITF inh,GPR151 ag
CCOCc1cc(CN2CCOCC2)c(O)c2ncccc12,-1,-3,86*,-1
Cc1csc(NC(=O)c2sc3nc(C)c4c(c3c2N)CCCC4)n1,0,94*,-3,0
COc1ccc(/C=C(/C#N)c2nc3c(s2)CC(C)CC3)cc1 (configuration not stated),0,-12,7,1
COc1ccc2oc(=O)c(-c3nnc(Nc4cc(F)ccc4C)s3)cc2c1,1,3,3,0
O=C(Nc1ccc(Cc2ccncc2)cc1)c1ccc(Br)cc1,0,39*,6,3
Cn1c(Nc2nc(NCCc3ccc(O)cc3)c3ncn(C4CCCCC4)c3n2)nc2ccccc21,0,35*,3,-1
COc1ccc(-c2nc3cc(C(C)C)ccc3o2)cc1N,0,66*,10,-1
CCn1c(C)[n+](CC)c2ccc(S(=O)(=O)C(F)F)cc21,0,6,1,0
